Measured potencies and affinities stand elsewhere. Active and inactive are the calls of the source. The rule behind the calls is not given here.
Assay: CCR5-tropic HIV-1 fusion blockers – cell-based, CCR5-tropic Env, dose response (AID 2279)
Conditions: CCR5-tropic HIV-1 Env, reporter read-out; series mostly up to 50 µM; inhibition: at the top concentration

inhibition, inactive:
O=C(O)c1ccc(-c2ccc(/C=c3/sc4nc5ccccc5n4c3=O)o2)cc1Cl 8.02%
CCOc1cc(/C=C2\C(=O)N(c3cccc(C(=O)O)c3)N=C2C(F)(F)F)ccc1OCC(=O)Nc1ccccc1OC 25.7%
NS(=O)(=O)c1cc(C(=O)NC2CCSc3ccccc32)ccc1Cl (centres undefined) -1.13%
O=C(COc1ccc2ccccc2c1)Nc1cccc(C(=O)Nc2ccccc2C(=O)O)c1 1.46%
O=C(O)c1[nH]c2ccccc2c1C(c1cc(Cl)cc([N+](=O)[O-])c1O)c1c(C(=O)O)[nH]c2ccccc12 -29.6%
COc1ccccc1OCCOc1ccc(/C=C2\C(=N)N3N=C(S(C)(=O)=O)SC3=NC2=O)cc1 8.49%
CC(c1ccccc1)N1C(=O)c2ccc(C(=O)Nc3ccc(Br)cc3C(=O)O)cc2C1=O (centres undefined) 1.67%
O=C(O)CN1C(=O)/C(=C\c2cccc(OCc3ccc(Cl)cc3Cl)c2)SC1=S 22.3%
CCCCCC#CCC#CCC#CCC#CCCCC(=O)O 23.7%
Cc1cc(/C=C2/C(=N)N3C(=NC2=O)SN=C3S(C)(=O)=O)c(C)n1-c1ccccc1 5.12%
COc1ccc2c(c1)cc(C(=O)N/N=C/c1c(O)c(C(=O)O)cc3ccccc13)n2C 4.15%
O=C(NN1C(=O)/C(=C/c2ccc(O)c([N+](=O)[O-])c2)SC1=S)c1ccccc1Cl -9.47%
O=C(O)CN1C(=O)/C(=C\c2cc(Br)ccc2OCc2ccccc2F)SC1=S -3.94%
COc1cc(/C=N/NC(=O)C(Cc2c[nH]c3ccccc23)NC(=O)OCc2ccccc2)cc([N+](=O)[O-])c1O (centres undefined) 9.4%
O=C(O)CSc1cc(C(=O)c2cc(F)ccc2O)cn2c(=O)c3c(-c4ccccc4)csc3nc12 24.1%
CCOc1cc(/C=N/N=C2/NC(=O)C(CC(=O)O)S2)ccc1OCc1ccc(Cl)cc1 (centres undefined) 10.5%
O=C(O)C1Nc2c(cccc2C(F)(F)F)C2C=CCC12 (centres undefined) 9.45%
O=C(O)CSc1nc(-c2ccc(Cl)cc2)nc2c1oc1ccccc12 34.2%
O=C1NN(c2ccc(Cl)c(Cl)c2)C(=O)/C1=C/c1ccc(-c2ccccc2C(=O)O)o1 -10.8%
Cc1ccc(F)c(NC(=O)/C(C#N)=C(\O)c2ccc(C(C)(C)C)cc2)c1 25%
CCc1ccc(S(=O)(=O)/N=C2\C=C(NS(=O)(=O)c3ccccc3)C(=O)c3ccccc32)cc1 -36.3%
Cc1c(Cl)cccc1NS(=O)(=O)c1ccc2c(c1)C1C=CCC1C(c1ccc(C(=O)O)cc1)N2 (centres undefined) 39.9%
O=C(O)c1cc(N2N=C(C(F)(F)F)/C(=C/C=C/c3ccco3)C2=O)ccc1Cl 17.9%
COc1ccc(-c2coc3c(C)c4oc(=O)c(CCC(=O)O)c(C)c4cc23)cc1 -8.28% [at 25 µM]
CC(C)COc1ccc(-c2nn(-c3ccccc3)cc2/C=C2/SC(=S)N(CC(=O)O)C2=O)cc1 -10.6% [at 25 µM]
O=C(O)c1ccc(NS(=O)(=O)c2ccc3c(c2)C2C=CCC2C(c2ccccc2F)N3)cc1 (centres undefined) 1.73%
O=C1N=c2ccc(Br)cc2=C1c1sc(=S)n(NS(=O)(=O)c2ccccc2)c1O -3.14%
CSc1ccc(C(c2c(C(=O)O)[nH]c3ccccc23)c2c(C(=O)O)[nH]c3ccccc23)cc1 -22.7%
Cc1ccc(S(=O)(=O)/N=C2/NC(=O)/C(=C/c3cc([N+](=O)[O-])ccc3O)S2)cc1 -12.6%
COc1ccc(C(=O)Nc2ccccc2C(=O)O)cc1NC(=O)C(c1ccccc1)c1ccccc1 32.5%
O=C(O)c1ccc(Cl)c(S(=O)(=O)Nc2ccccc2C(=O)Nc2ccc(Cl)cc2)c1 -12.6%
COc1cc(/C=C2/C(=O)NN(c3ccc(C)c(Cl)c3)C2=O)cc([N+](=O)[O-])c1O -5.49%
COc1cc(/C=C2/SC(=S)N(CC(=O)O)C2=O)ccc1OCC(=O)Nc1ccc(C)c(C)c1 -12.3%
CCCCCNC(=O)c1ccc2c(=O)[nH]c3c(C(=O)NCC4CCCO4)sc(=S)n3c2c1 (centres undefined) 28.3%
